# Where “and” joins values, the source holds several entries; their conditions need not be identical. Equal values may be shown once. Results filed as inconclusive are left out. A call without a number means that no potency is given here. Some compounds were tested as several samples or in several runs, with calls that do not always agree. Calls of active or inactive are those of the source. Calls follow the shape of the dose curve; as a rule, active = well fitted cell-killing curve with a large enough effect in the repeat runs; inconclusive = weak or mixed curves, or effect the other way; inactive = no such curve, though single readings can be large or run the other way.
# Assay: qHTS assay to identify small molecule antagonists of the glucocorticoid receptor (GR) signaling pathway - cell viability counter screen (AID 720693)
# Details: GR-bla HeLa viability, CellTiter-Glo luminescence, 18 h, with 5 nM dexamethasone present; series mostly up to 58.5 µM
# Also: nearly all actives have a fitted effect of over 55% in size.
# Potency is read from the fitted curve at half-maximal effect.
Compound,"viability change, negative = cytotoxic",Potency
Clc1c(Cl)c(Cl)c(Cl)c(Cl)c1Cl,-7.19% [at 7.04 µM] (inactive),
O.O.O.O.O.O.O=S(=O)([O-])[O-].[Ni+2],,inactive
CCOP(=O)(OCC)Oc1nc(Cl)c(Cl)cc1Cl,,inactive
CC(=O)[O-].CC(=O)[O-].O.O.O.[Pb+2],,inactive
CN1C(=O)[C@@H](NC(=O)c2cc3ccccc3[nH]2)N=C(c2ccccc2)c2ccccc21,,inactive
Oc1cc(Cl)cc(Cl)c1,,inactive
Cc1c([N+](=O)[O-])cc2c(c1[N+](=O)[O-])C(C)(C)CC2(C)C,,inactive
CC(=O)[O-].CC(=O)[O-].CC(=O)[O-].[Sb+3],-0.477% [at 7.04 µM] (inactive),
ClCBr,,inactive
O.O.O.O=C([O-])[C@H]([O-])[C@@H]([O-])C(=O)[O-].O=C([O-])[C@H]([O-])[C@@H]([O-])C(=O)[O-].[K+].[K+].[Sb+3].[Sb+3],,inactive
Cc1ccn2nc(S(=O)(=O)Nc3c(F)cccc3F)nc2n1,,inactive
CC(=O)O.CC(=O)O.CC(=O)O.CC(=O)O.CC(=O)O.CC(=O)O.CC(=O)O.O.O.[Cr].[Cr].[Cr],,inactive
CCCC[N+]1(C)CCCC1 (tested in a mixture with another compound),,inactive
CC(=O)[O][Sn]([c]1ccccc1)([c]1ccccc1)[c]1ccccc1,,0.871 µM (active)
Nc1c(Cl)c(Cl)c(Cl)c(Cl)c1Cl,,inactive
Cc1cccc(Cc2cnc[nH]2)c1C,,inactive
CCCCC(CC)COC(=O)OOC(C)(C)C (stereo unspecified),,inactive
CC(=O)[O-].CC(=O)[O-].CC(=O)[O-].[Cr+3],,inactive
COC(=O)C(C)N(C(=O)c1ccco1)c1c(C)cccc1C (stereo unspecified),,inactive

Compound,"viability change, negative = cytotoxic",Potency
OCC(Br)CBr (stereo unspecified),,inactive
CCCN,,inactive
O=C1C[C@@H]2OCC=C3CN4CC[C@]56c7ccccc7N1[C@H]5[C@H]2[C@H]3C[C@H]46,,inactive
Cc1ccc2cc3c(ccc4ccccc43)c3c2c1CC3,,inactive
COP(=S)(OC)Oc1nc(Cl)c(Cl)cc1Cl,,inactive
Cc1cc2c3c(c1)C(c1ccccc1)=N[C@@H](NC(=O)c1ccncc1)C(=O)N3CC2,,inactive
CCCCCON=O,,inactive
c1ccc(Nc2ccc(Nc3ccccc3)cc2)cc1,,inactive
Oc1ccc2[nH]cc(CCCCN3CC=C(c4ccccc4)CC3)c2c1,,inactive
CCCCn1cc[n+](C)c1 (tested in a mixture with another compound),,inactive
O=[N+]([O-])c1cccc2cccc([N+](=O)[O-])c12,,inactive
COP(=S)(OC)Oc1ccc([N+](=O)[O-])c(C)c1,,inactive
CC(O)C(=O)[O][Hg][c]1ccccc1 (stereo unspecified),,0.549 µM (active)
COP(=O)(OC)Oc1ccc([N+](=O)[O-])cc1,,inactive
BrCC(Br)(Br)Br,,inactive
O=C(N[C@H]1N=C(c2ccccc2F)c2cccc3c2N(CC3)C1=O)c1cc2ccccc2[nH]1,,inactive
CCC[CH2][Sn]([CH2]CCC)([O]C(C)=O)[O]C(C)=O,,inactive
c1ccc(N=NNc2ccccc2)cc1,,inactive

# Assay: qHTS assay for identifying genotoxic compounds that show differential cytotoxicity against isogenic chicken DT40 cell lines with known DNA damage response pathways - Rev3 mutant cell line (AID 743014)
# Details: chicken DT40 Rev3-/- viability, CellTiter-Glo, 40 h; series mostly up to 68.4 µM
Compound,"activity, negative = cytotoxicity",Potency
Clc1c(Cl)c(Cl)c(Cl)c(Cl)c1Cl,6.09% [at 8.53 µM] (inactive),
O.O.O.O.O.O.O=S(=O)([O-])[O-].[Ni+2],,26.1 µM (active)
CC(=O)[O-].CC(=O)[O-].O.O.O.[Pb+2],,inactive
Oc1cc(Cl)cc(Cl)c1,,61.8 µM (active)
CC(=O)[O-].CC(=O)[O-].CC(=O)[O-].[Sb+3],0.291% [at 8.53 µM] (inactive),
ClCBr,,inactive
O.O.O.O=C([O-])[C@H]([O-])[C@@H]([O-])C(=O)[O-].O=C([O-])[C@H]([O-])[C@@H]([O-])C(=O)[O-].[K+].[K+].[Sb+3].[Sb+3],,inactive
Cc1ccn2nc(S(=O)(=O)Nc3c(F)cccc3F)nc2n1,,inactive
CC(=O)O.CC(=O)O.CC(=O)O.CC(=O)O.CC(=O)O.CC(=O)O.CC(=O)O.O.O.[Cr].[Cr].[Cr],,inactive
CCCC[N+]1(C)CCCC1 (tested in a mixture with another compound),,inactive
CC(=O)[O][Sn]([c]1ccccc1)([c]1ccccc1)[c]1ccccc1,,0.172 µM (active)
CCCCC(CC)COC(=O)OOC(C)(C)C (stereo unspecified),,inactive
CC(=O)[O-].CC(=O)[O-].CC(=O)[O-].[Cr+3],,60.9 µM (active)
COC(=O)C(C)N(C(=O)c1ccco1)c1c(C)cccc1C (stereo unspecified),,54.4 µM (active)
OCC(Br)CBr (stereo unspecified),,inactive
CCCN,,inactive
O=C1C[C@@H]2OCC=C3CN4CC[C@]56c7ccccc7N1[C@H]5[C@H]2[C@H]3C[C@H]46,,inactive and 26.6 µM (active)
Cc1ccc2cc3c(ccc4ccccc43)c3c2c1CC3,,inactive
COP(=S)(OC)Oc1nc(Cl)c(Cl)cc1Cl,,61.1 µM (active)
Cc1cc2c3c(c1)C(c1ccccc1)=N[C@@H](NC(=O)c1ccncc1)C(=O)N3CC2,,61.1 µM (active)
CCCCCON=O,,inactive
c1ccc(Nc2ccc(Nc3ccccc3)cc2)cc1,,21.6 µM (active)
Oc1ccc2[nH]cc(CCCCN3CC=C(c4ccccc4)CC3)c2c1,,5.96 µM (active)
CCCCn1cc[n+](C)c1 (tested in a mixture with another compound),,inactive
O=[N+]([O-])c1cccc2cccc([N+](=O)[O-])c12,,61.4 µM (active)
CC(O)C(=O)[O][Hg][c]1ccccc1 (stereo unspecified),,0.217 µM (active)
COP(=O)(OC)Oc1ccc([N+](=O)[O-])cc1,,61.1 µM (active)
O=C(N[C@H]1N=C(c2ccccc2F)c2cccc3c2N(CC3)C1=O)c1cc2ccccc2[nH]1,,inactive
CCC[CH2][Sn]([CH2]CCC)([O]C(C)=O)[O]C(C)=O,,30.9 µM (active)

# From PubChem BioAssay (Tox21)
